Results reported in PubChem BioAssay (EPA / NIEHS).
Inconclusive results are not listed. Activity calls are given as the source filed them. The calls were made as follows, unless noted: active = hit-call score of the fitted dose curve at least 0.9, where 1 is the maximum; inconclusive = response in the unintended direction; inactive = score below 0.9.

Columns and labels:
[1] = Tanguay_ZF_120hpf_BRAI_legacy: (Legacy) Oregon State University Tanguay Lab 120 Hour Post-fertilization zebrafish Assay for Brain Malformation (AID 2283641)
In short: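 Static exposure of staged wild-type embryos until 120 hpf, kept at 28C with light excluded and final DMSO of 0.64% (vol/vol). Presence or absence of brain malformation was noted under brightfield; mortality precluded scoring.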

[2] = Tanguay_ZF_120hpf_SOMI_legacy: (Legacy) Oregon State University Tanguay Lab 120 Hour Post-fertilization zebrafish Assay for Somite Malformation (AID 2283647)
In short: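 Somitogenesis defects are recorded as binary calls in whole larvae at 120 hpf after continuous static chemical exposure starting at 6 hpf in dechorionated 5D embryos. DMSO serves as negative control and baseline.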

[3] = Tanguay_ZF_120hpf_CFIN_legacy: (Legacy) Oregon State University Tanguay Lab 120 Hour Post-fertilization zebrafish Assay for Caudal Fin Malformation (AID 2283649)
In short: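 Single dechorionated 5D wild-type embryos are dosed at 6 hpf (final DMSO 0.64%) and held statically at 28C. Caudal fin malformation is recorded as present or absent at 120 hpf under brightfield, excluding dead embryos.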

[4] = Tanguay_ZF_120hpf_PIG_legacy: (Legacy) Oregon State University Tanguay Lab 120 Hour Post-fertilization zebrafish Assay for Pigmentation Malformation (AID 2283650)
In short: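 Pigment malformation recorded as a binary call at 120 hpf in zebrafish (Tropical 5D) exposed singly from 6 hpf after pronase dechorionation. Static, sealed, 28C exposure, 0.64% DMSO; mortality excludes scoring; positive-direction fit against DMSO.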

[5] = Tanguay_ZF_120hpf_SWIM_legacy: (Legacy) Oregon State University Tanguay Lab 120 Hour Post-fertilization zebrafish Assay for Swim Bladder Malformation (AID 2283654);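 also: swim bladder malformation in each larva scored yes or no under brightfield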
In short: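 Scoring is binary for swim bladder defects at 120 hpf, by brightfield inspection of zebrafish larvae. Embryos were exposed singly from 6 hpf after pronase dechorionation, at 28C with 0.64% DMSO; mortality excluded scoring.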

[6] = Tanguay_ZF_120hpf_NC_legacy: (Legacy) Oregon State University Tanguay Lab 120 Hour Post-fertilization zebrafish Assay for Notochord and Tail Malformation (AID 2283656)
In short: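 Binary notochord-distortion calls, made by brightfield inspection, form the read-out; activity is fitted in the positive direction against DMSO. Exposure ran statically from 6 to 120 hpf at 28C with 0.64% DMSO.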

[7] = read-out: Broad substrate specificity ATP-binding cassette transporter ABCG2 (Homo sapiens) (UniProt Q9UNQ0); assay: CLD_ABCG2_6hr: CellzDirect (CLD) Gene Expression Assay for ABC Transporter (ABCG2) at 6 hours (AID 2283660)
In short: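 ABCG2 mRNA induction measured by qNPA chemiluminescence in human primary hepatocyte cultures, 6 h post-dose. Chemicals tested at several concentrations against a 0.2% DMSO vehicle; positive-direction fit relative to DMSO.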

[8] = read-out: xenobiotic metabolism (CYP1A1), CYP1A1 (gene 1543); assay: CLD_CYP1A1_6hr: CellzDirect (CLD) Gene Expression Assay for xenobiotic metabolism (CYP1A1) at 6 hours (AID 2283661);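 as to AC50: potency for transcript induction above DMSO vehicle baseline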
In short: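 Read-out 6 h post-dose: qNPA chemiluminescent quantitation of transcript induction against 0.2% DMSO. Cells were cultured primary human hepatocytes from two separate donor preparations; phase-contrast morphology annotated apparent cytotoxicity.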

[9] = Tanguay_ZF_120hpf_TR_legacy: (Legacy) Oregon State University Tanguay Lab 120 Hour Post-fertilization zebrafish Assay for Touch Response (AID 2283667)
In short: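 Binary touch-response endpoint in larvae at 120 hpf after static waterborne exposure from embryo stage (28°C, 0.64% DMSO vehicle, 5 uM trimethyltin chloride as positive control); embryos dead at 24 or 120 hpf excluded; fitted as gain versus DMSO.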

[10] = read-out: sulfotransferase (SULT2A), SULT2A1 (gene 6822); assay: CLD_SULT2A_6hr: CellzDirect (CLD) Gene Expression Assay for sulfotransferase (SULT2A) at 6 hours (AID 2283669);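 also: hits raise transcript level above the DMSO vehicle baseline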
In short: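 Measured 6 h after dosing, SULT2A1 mRNA in human hepatocyte lysates was quantified by S1 nuclease protection with chemiluminescent detection. Increases fitted against 0.2% DMSO vehicle baseline; phase-contrast cytotoxicity recorded yes/no.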

[11] = Tanguay_ZF_120hpf_CIRC_legacy: (Legacy) Oregon State University Tanguay Lab 120 Hour Post-fertilization zebrafish Assay for Circulatory Malformation (AID 2283651)
In short: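 Static exposure, 6–120 hpf, 28C, sealed and dark; one dechorionated 5D embryo/well; DMSO 0.64% v/v final. Binary circulation endpoint by brightfield; dead embryos not scored.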

[12] = read-out: ABC Transporter (ABCB1), ABCB1 (gene 5243); assay: CLD_ABCB1_6hr: CellzDirect (CLD) Gene Expression Assay for ABC Transporter (ABCB1) at 6 hours (AID 2283659);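 also: hits raise ABCB1 transcript above the DMSO vehicle baseline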
In short: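 ABCB1 transcript measured by quantitative nuclease protection assay, chemiluminescent read-out, 6 h after dosing human hepatocyte cultures (0.2% DMSO vehicle, daily redosing). Activity fitted as increase over DMSO baseline; cytotoxicity flagged by phase-contrast morphology.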

[13] = CCTE_Simmons_CellTiterGLO_HEK293T: Viability Assessment in CCTE's Assays for Thyroperoxidase (TPO) Inhibition, Simmons Lab (AID 2283665);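 also: cells exposed to compound for 24 h before readout; actives reduce ATP signal below DMSO vehicle meaning cytotoxicity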
In short: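 Luminescent ATP readout (CellTiter-Glo, 20 min at room temperature) after 24 hr exposure of HEK293T cells to 5 nM–87.5 uM final compound; signal loss relative to DMSO vehicle indicated cytotoxicity; dichlone titrated as positive control.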

[14] = read-out: xenobiotic metabolism (CYP1A2), CYP1A2 (gene 1544); assay: CLD_CYP1A2_6hr: CellzDirect (CLD) Gene Expression Assay for xenobiotic metabolism (CYP1A2) at 6 hours (AID 2283663);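 as to AC50: potency is for induction meaning a rise in mRNA above DMSO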
In short: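 mRNA levels quantified by quantitative nuclease protection assay with chemiluminescence, 6 h after dosing human primary hepatocyte cultures (two donors) across several concentrations, vehicle 0.2% DMSO. Induction fitted upward versus DMSO; phase-contrast cytotoxicity annotated.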

[15] = Tanguay_ZF_120hpf_PFIN_legacy: (Legacy) Oregon State University Tanguay Lab 120 Hour Post-fertilization zebrafish Assay for Pectoral Fin Malformation (AID 2283648);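 also: each larva judged yes or no for fin defect by brightfield with dead larvae skipped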
In short: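 Pectoral fin malformation was recorded as a binary endpoint at 120 hpf in wild-type Tropical 5D larvae, which had been dechorionated and exposed statically from 6 hpf at 28C in 0.64% DMSO. Dead embryos were excluded.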

[16] = read-out: solute carrier (SLC22A6), SLC22A6 (gene 9356); assay: LTEA_HepaRG_SLC22A6: Life Technologies and Expression Analysis (LTEA) Assay for solute carrier (SLC22A6) using HepaRG (AID 2283653; active = hit-call score of the fitted dose curve at least 0.9, where 1 is the maximum; inactive = score below 0.9); conditions: mRNA level, 48 h; actives raise or lower the signal
In short: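 Gene-expression endpoint in HepaRG hepatic cells: duplicate 8-point concentration-response, highest 100 uM, 48 h treatment in serum-free medium with 0.5% DMSO. SLC22A6 expression measured by qRT-PCR, normalised to ACTB/GAPDH/POLR2A.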

[17] = read-out: solute carrier (SLC10A1), SLC10A1 (gene 6554); assay: LTEA_HepaRG_SLC10A1: Life Technologies and Expression Analysis (LTEA) Assay for solute carrier (SLC10A1) using HepaRG (AID 2283657; active = hit-call score of the fitted dose curve at least 0.9, where 1 is the maximum; inactive = score below 0.9); conditions: mRNA level, 48 h; actives raise or lower the signal
In short: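 SLC10A1 transcript measured by TaqMan qRT-PCR, housekeeping-normalised, after 48 h chemical treatment of human HepaRG cells. Eight concentrations (half-log, max 100 uM, 0.5% DMSO vehicle) in duplicate; fitted bidirectionally against DMSO baseline.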

[18] = read-out: matrix metalloproteinase-1 (MMP1), MMP1 (gene 4312); assay: LTEA_HepaRG_MMP1: Life Technologies and Expression Analysis (LTEA) Assay for matrix metalloproteinase-1 (MMP1) using HepaRG (AID 2283658; active = hit-call score of the fitted dose curve at least 0.9, where 1 is the maximum; inactive = score below 0.9); conditions: mRNA level, 48 h; actives raise or lower the signal
In short: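 In this screen, human liver HepaRG cultures receive each chemical in duplicate for 48 h (top 100 uM, 0.5% DMSO). MMP1 expression is then quantified by TaqMan qRT-PCR with ACTB/GAPDH/POLR2A normalization.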

Measured: AC50

Broad substrate specificity ATP-binding cassette transporter ABCG2 (Homo sapiens), sequence (Q9UNQ0 whole entry, looked up): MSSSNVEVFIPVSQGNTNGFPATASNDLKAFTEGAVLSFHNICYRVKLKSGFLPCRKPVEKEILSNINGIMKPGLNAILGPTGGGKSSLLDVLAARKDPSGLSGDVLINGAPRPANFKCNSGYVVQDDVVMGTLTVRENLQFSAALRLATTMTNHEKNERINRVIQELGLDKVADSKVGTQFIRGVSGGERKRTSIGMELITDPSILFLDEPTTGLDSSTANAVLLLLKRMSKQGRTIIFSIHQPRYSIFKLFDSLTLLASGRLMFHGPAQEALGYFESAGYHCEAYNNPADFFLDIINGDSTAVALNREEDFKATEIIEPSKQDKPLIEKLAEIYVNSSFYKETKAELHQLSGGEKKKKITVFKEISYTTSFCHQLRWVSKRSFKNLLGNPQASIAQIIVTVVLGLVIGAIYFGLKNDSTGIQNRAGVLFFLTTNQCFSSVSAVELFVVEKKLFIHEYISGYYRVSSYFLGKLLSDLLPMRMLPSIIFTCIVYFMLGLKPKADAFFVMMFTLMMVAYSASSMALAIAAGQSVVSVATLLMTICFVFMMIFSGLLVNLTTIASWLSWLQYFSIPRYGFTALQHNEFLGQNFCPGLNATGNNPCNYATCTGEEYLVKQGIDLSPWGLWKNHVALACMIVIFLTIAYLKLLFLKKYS

CCSC(=O)N(CC(C)C)CC(C)C
inactive: [1] | [2] | [3] | [4] | [5] | [6] | [7] | [8] | [9] | [10]

CCCCOC(=O)C(C)Oc1ccc(Oc2ccc(C(F)(F)F)cn2)cc1 (stereo not given)
inactive: [2] | [4] | [11] | [5] | [6] | [8] | [9] | [10]

CCCCOC(=O)[C@@H](C)Oc1ccc(Oc2ccc(C(F)(F)F)cn2)cc1
active: [8] 20 µM
inactive: [1] | [2] | [12] | [7] | [10]

COC(=O)c1c(Cl)nn(C)c1S(=O)(=O)NC(=O)Nc1nc(OC)cc(OC)n1
active: [8] 0.696 µM
inactive: [7] | [10]

O=C(Nc1ccc([N+](=O)[O-])cc1Cl)c1cc(Cl)ccc1O
active: [8] 0.218 µM | [13] 5.34 µM
inactive: [3] | [4] | [5] | [6] | [12] | [7]

c1ccc2[nH]c(-c3cscn3)nc2c1
active: [8] 3.15 µM | [14] 5.82 µM
inactive: [1] | [4] | [11] | [5] | [6] | [12] | [9]

C[C@]12C[C@H](O)[C@H]3[C@@H](CCC4=CC(=O)CC[C@@]43C)[C@@H]1CC[C@@H]2C(=O)CO
inactive: [2] | [3] | [4] | [11] | [6] | [9]

C=CCOC(Cn1ccnc1)c1ccc(Cl)cc1Cl (stereo not given)
inactive: [3] | [6] | [12] | [7] | [9] | [10]
active: [8] 0.0861 µM

N[C@@H](Cc1cc(I)c(Oc2ccc(O)c(I)c2)c(I)c1)C(=O)O
active: [4] 0.00051 µM | [13] 43.8 µM | [9] 7.63 µM
inactive: [2] | [15] | [3] | [11]

C[C@]12CC[C@@H]3c4ccc(O)cc4C[C@@H](CCCCCCCCCS(=O)CCCC(F)(F)C(F)(F)F)[C@H]3[C@@H]1CC[C@@H]2O (stereo not given in full)
inactive: [1] | [2] | [4] | [11] | [5] | [9]

CCOC(=O)NCCOc1ccc(Oc2ccccc2)cc1
not listed: [2] | [7] | [13] | [14] | [16] | [17] | [18]
inactive: all other assays above

CCN(Cc1c(F)cccc1Cl)c1c([N+](=O)[O-])cc(C(F)(F)F)cc1[N+](=O)[O-]
active: [8] 1.9 µM
inactive: [2] | [15] | [3] | [4] | [11] | [5] | [6] | [9] | [10]

COC(=O)c1ccc(CNS(C)(=O)=O)cc1S(=O)(=O)NC(=O)Nc1nc(OC)cc(OC)n1
inactive: [12] | [8] | [10]

CC(=O)S[C@@H]1CC2=CC(=O)CC[C@]2(C)[C@H]2CC[C@@]3(C)[C@@H](CC[C@@]34CCC(=O)O4)[C@H]12
inactive: [3] | [4] | [11] | [5] | [6]

CCOC(=O)c1ccc(O)cc1
inactive: [1] | [3] | [4] | [11] | [5] | [6] | [9]

C#CCOC(=O)[C@@H](C)Oc1ccc(Oc2ncc(Cl)cc2F)cc1
inactive: [2] | [4] | [5] | [12] | [7] | [9] | [10]

CCCCC(CC)COC(=O)c1ccccc1C(=O)O (stereo not given)
active: [8] 0.0637 µM
inactive: [1] | [4] | [11] | [5] | [6] | [12] | [7] | [14] | [10]

c1ccc(Nc2ccccc2)cc1
inactive: [2] | [3] | [4] | [5] | [6] | [7] | [9]
active: [1] 10.2 µM | [8] 3.97 µM | [13] 89.8 µM

COCCO
not listed: [1] | [8] | [10] | [13] | [14] | [15]
inactive: all other assays above
